# The campaign covered roughly 5,500 compounds. About 2,000 (36%) were called active. Inconclusive results (about 18%) are left out. The list shows a part of the results. Values without a mark were called inactive. Cut-off read from the data, not from the text of the source: active = normalized growth mostly below about 0.91 (no sharp cut-off); inconclusive = no clear call, values can overlap the other calls; inactive = mostly above about 0.92.
# Assay: chemical genetic growth profiling, strain panel (AID 1159580);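 note: tested at 20 µM; growth read once vehicle control cultures reached saturation at 30 °C; 1 = growth at the plate median or of vehicle wells; lower values mean less growth of the strain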
# Conditions: S. cerevisiae deletion strains, growth OD
# [1] = locus YAL013W, strain DEP1, active compounds read low
# [2] = locus YBR229C, strain ROT2, active compounds read low
# [3] = locus YCL061C, strain MRC1, active compounds read low
# [4] = locus YDL101C, strain DUN1, active compounds read low
# [5] = locus YDR150W, strain NUM1, active compounds read low
# [6] = locus YEL061C, strain CIN8, active compounds read low
# [7] = locus YGR078C, strain PAC10, active compounds read low
# [8] = locus YHR030C, strain SLT2, active compounds read low
# [9] = locus YHR087W, strain rtc3, active compounds read low
# [10] = locus YJR043C, strain POL32, active compounds read low
# [11] = locus YJR075W, strain HOC1, active compounds read low
# [12] = locus YLR039C, strain RIC1, active compounds read low
# [13] = locus YLR058C, strain SHM2 (second series), active compounds read low
# [14] = locus YLR085C, strain ARP6, active compounds read low
# [15] = locus YLR262C, strain YPT6, active compounds read low
# [16] = locus YML094W, strain GIM5, active compounds read low
# [17] = locus YMR219W, strain ESC1, active compounds read low
# [18] = locus YNL153C, strain GIM3, active compounds read low
# [19] = locus YNL298W, strain CLA4 (second series), active compounds read low
# [20] = locus YNL322C, strain KRE1, active compounds read low
# [21] = locus YNR030W, strain Alg12, active compounds read low
# [22] = locus YPL055C, strain LGE1, active compounds read low
# [23] = locus YPL241C, strain CIN2, active compounds read low
# [24] = locus YPR135W, strain CTF4, active compounds read low
compound,measurement,setting,value
CCCc1cnc(N2CCCN(C(=S)Nc3cccnc3)CC2)nc1,normalized growth,[1],0.998
same,normalized growth,[2],0.997
same,normalized growth,[3],1.01
same,normalized growth,[4],1.06
same,normalized growth,[5],1.03
same,normalized growth,[6],0.959
same,normalized growth,[7],1.02
same,normalized growth,[8],1.05
same,normalized growth,[9],0.992
same,normalized growth,[10],1.03
same,normalized growth,[11],1.03
same,normalized growth,[12],1
same,normalized growth,[13],0.996
same,normalized growth,[14],1.04
same,normalized growth,[15],1.01
same,normalized growth,[16],1.02
same,normalized growth,[17],1.01
same,normalized growth,"locus YMR263W, strain SAP30, active compounds read low",1.03
same,normalized growth,[18],1.02
same,normalized growth,[19],0.999
same,normalized growth,[20],0.987
same,normalized growth,[21],1.01
same,normalized growth,[22],1.02
same,normalized growth,[23],1.02
same,normalized growth,[24],1.07
O=[N+]([O-])c1ccc(N2CCCN(C(=S)Nc3ccc(Cl)cc3Cl)CC2)nc1,normalized growth,[1],0.966
same,normalized growth,[2],0.96
same,normalized growth,[3],0.956
same,normalized growth,[4],0.942
same,normalized growth,"locus YDL134C, strain PPH21, active compounds read low",0.979
same,normalized growth,[5],0.886
same,normalized growth,[6],0.912
same,normalized growth,[7],0.961
same,normalized growth,"locus YGR229C, strain SMI1, active compounds read low",0.989
same,normalized growth,[8],0.422 (active)
same,normalized growth,[9],0.906 (active)
same,normalized growth,[10],0.984
same,normalized growth,[11],0.937
same,normalized growth,[12],0.628 (active)
same,normalized growth,[13],0.96
same,normalized growth,[14],0.543 (active)
same,normalized growth,[15],0.686 (active)
same,normalized growth,[16],0.932
same,normalized growth,[17],0.982
same,normalized growth,"locus YMR307W, strain GAS1, active compounds read low",0.433 (active)
same,normalized growth,[18],0.98
same,normalized growth,[19],0.831 (active)
same,normalized growth,[20],0.98
same,normalized growth,[21],0.8 (active)
same,normalized growth,"locus YOL006C, strain TOP1, active compounds read low",0.831
same,normalized growth,[22],0.928
same,normalized growth,[23],0.866
same,normalized growth,[24],0.337 (active)

# — PubChem BioAssay AID1159580 (chemical genetic matrix, 2015)
